Here are results for 7 compounds from PubChem BioAssay (Tox21).

Values joined by “and” are separate entries in the source; they are usually repeats but may differ in a detail not shown here. Equal values may be shown once. Inconclusive results are not listed. The source holds several records for some structures; these can differ, active in one and inactive in another. Active and inactive are the calls of the source. Unless noted, calls follow the shape of the dose curve; as a rule, active = well fitted curve in the direction sought with a large enough effect in the repeat runs; inconclusive = weak or mixed curves; inactive = no such curve, though single readings can be large; an effect the other way counts as inactive or inconclusive.

The nature of assay [1]: qHTS assay to identify small molecule agonists of the hypoxia (HIF-1) signaling pathway - cell viability counter screen (AID 1224844; calls by dose curve; also: nearly all actives have a fitted effect of over 50% in size; also: potency is read from the fitted curve at half-maximal effect). In outline: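 Tox21 10K compounds were added to HRE-bla ME-180 cells (0.5% dialyzed FBS) and incubated 17 hrs at 37C; ATP-based CellTiter-Glo luminescence then reported cell viability in the same wells.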
Assay [2] in a line: qHTS assay to identify small molecule agonists of H2AX (AID 1224845; active = well fitted activation curve with a large enough effect in the signal ratio in the repeat runs, not every such curve was filed as active; the % refers to the signal ratio; also: potency is read from the fitted curve at half-maximal effect). The gist of the method:
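Wild-type CHO-K1 cells, plated overnight, exposed 3hr at 37C to 15 concentrations (0.76% DMSO final). Lysed, then HTRF anti-pH2AX (S139) cryptate and anti-H2AX-d2 antibodies, 24 hr room temperature; 665/620 nm emission read.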

Assay [3] in a line: qHTS assay to identify small molecule antagonists of the estrogen related receptor (ERR) signaling pathway from Tox21 library (AID 1224848). Also: nearly all actives have a fitted effect of over 50% in size. Also: potency is read from the fitted curve at half-maximal effect. In outline:
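ERR reporter cell line (from NTP) seeded 2,000 cells/well, rested 6 h at 37 C/5% CO2, then pin-dosed with compounds in DMSO. After 18 h at 37 C, ONE-Glo added; luminescence read after 30 min at room temperature.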
(In general: In qHTS, concentration-response curves come from the screen itself.)

A short description of assay [4]: qHTS assay to identify small molecule agonists of the estrogen related receptor (ERR) signaling pathway from Tox21 library (AID 1224849; calls by dose curve; also: nearly all actives have a fitted effect of over 15% in size). The conditions noted are these: ERR reporter cell line, ONE-Glo luciferase, 18 h. In outline: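 Agonist signal is luciferase luminescence from an ERR reporter cell line treated 18 h at 37 C with DMSO-dissolved compounds, read 30 min after ONE-Glo addition at room temperature.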

Assay [5] in a line: qHTS RealTime-Glo MT Cell Viability Assay in HepG2 cells - 24 hour (AID 1224867). Also: nearly all actives have a fitted effect of over 50% in size. In outline: (§1)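 Cells + NanoLuc/prosubstrate dispensed (600 cells/well) → 5 h at 37 C/5% CO2 → compounds in DMSO transferred → 40 h incubation at 37 C, luminescence read at 0, 8, 16, 24, 32, 40 h.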
Assay [6] is described as follows: qHTS RealTime-Glo MT Cell Viability Assay in HEK293 cells - 32 hour (AID 1224868). Also: nearly all actives have a fitted effect of over 50% in size. Also: potency is read from the fitted curve at half-maximal effect. The gist of the method:
(§2)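 Tox21 10K qHTS, HEK293, 600 cells/well, RealTime-Glo reagent co-dispensed with cells; 5 h preincubation, compound by pintool, 37 C, luminescence at 0–40 h.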

Assay [7] in a line: A CellTox Green Cytotoxicity Assay to monitor cytotoxicity in HEK293 cells - 0 hour (AID 1224869). Also: nearly all actives have a fitted effect of over 50% in size. In outline: (§3)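 Cytotoxicity was tracked continuously in HEK293 cells by a DNA-binding dye excluded from viable cells. Compounds were transferred in DMSO 5 h after seeding; fluorescence was recorded at intervals up to 40 h.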
Assay [8] in a line: qHTS RealTime-Glo MT Cell Viability Assay in HepG2 cells - 40 hour (AID 1224870). Also: nearly all actives have a fitted effect of over 50% in size. Also: potency is read from the fitted curve at half-maximal effect. In outline: (§4)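 HepG2 cells (600/well) mixed with RealTime-Glo MT reagent, settled 5 h at 37 C/5% CO2 before compound addition. Nonlytic NanoLuc luminescence from viable-cell prosubstrate reduction read repeatedly during 40 h treatment at 37 C.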
Assay [9] in a line: A CellTox Green Cytotoxicity Assay to monitor cytotoxicity in HEK293 cells - 40 hour (AID 1224871). Also: nearly all actives have a fitted effect of over 45% in size. Also: potency is read from the fitted curve at half-maximal effect. The gist of the method:
as §3

Assay [10] in a line: qHTS RealTime-Glo MT Cell Viability Assay in HEK293 cells - 16 hour (AID 1224872). Also: nearly all actives have a fitted effect of over 50% in size. Also: potency is read from the fitted curve at half-maximal effect. In outline: as §2
Assay [11] can be described thus: qHTS RealTime-Glo MT Cell Viability Assay in HepG2 cells - 8 hour (AID 1224873). Also: nearly all actives have a fitted effect of over 55% in size. The gist of the method: as §4
A short description of assay [12]: qHTS RealTime-Glo MT Cell Viability Assay in HEK293 cells - 40 hour (AID 1224874). Also: nearly all actives have a fitted effect of over 50% in size. Also: potency is read from the fitted curve at half-maximal effect. The following applies: RealTime-Glo luminescence; max response: stronger effect = lower value. The gist of the method:
(§5)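 Nonlytic bioluminescent viability monitoring. HEK293 at 600 cells/well with reagent; 5 h settle; compound transfer by pintool; plates held at 37 C and read at set time points.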

The nature of assay [13]: A CellTox Green Cytotoxicity Assay to monitor cytotoxicity in HEK293 cells - 24 hour (AID 1224875). Also: nearly all actives have a fitted effect of over 45% in size. In outline: as §3
Assay [14] is described as follows: A CellTox Green Cytotoxicity Assay to monitor cytotoxicity in HepG2 cells - 16 hour (AID 1224876). Also: nearly all actives have a fitted effect of over 45% in size. Also: potency is read from the fitted curve at half-maximal effect. In outline: (§6)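 Real-time, homogeneous cytotoxicity readout: dead-cell DNA staining by CellTox Green in HepG2 monolayers, fluorescence measured at timed intervals up to 40 h of continuous compound exposure.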
The nature of assay [15]: qHTS RealTime-Glo MT Cell Viability Assay in HepG2 cells - 32 hour (AID 1224877). Also: nearly all actives have a fitted effect of over 55% in size. Also: potency is read from the fitted curve at half-maximal effect. The gist of the method: as §1
Assay [16] is described as follows: A CellTox Green Cytotoxicity Assay to monitor cytotoxicity in HepG2 cells - 24 hour (AID 1224878). Also: nearly all actives have a fitted effect of over 45% in size. Also: potency is read from the fitted curve at half-maximal effect. The gist of the method: as §6
Assay [17] can be described thus: A CellTox Green Cytotoxicity Assay to monitor cytotoxicity in HepG2 cells - 40 hour (AID 1224879). Also: nearly all actives have a fitted effect of over 40% in size. Also: potency is read from the fitted curve at half-maximal effect. The gist of the method: as §6
A short description of assay [18]: qHTS RealTime-Glo MT Cell Viability Assay in HEK293 cells - 0 hour (AID 1224880). The gist of the method: as §5
Assay [19] in a line: qHTS assay to identify small molecule agonists of the hypoxia (HIF-1) signaling pathway (AID 1224846; active = well fitted activation curve with a large enough effect in the signal ratio in the repeat runs, not every such curve was filed as active; the % refers to the signal ratio). In outline: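 Steps: seed ME-180 HRE-bla cells (2,000/well, 0.5% dialyzed FBS); incubate 5 hrs at 37C; pin-transfer compounds or DMSO; incubate 17 hrs; add LiveBLAzer B/G substrate CCF4-AM; measure reporter activation by FRET.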
Assay [20] can be described thus: qHTS assay to identify small molecule agonists of H2AX - cell viability counter screen (AID 1224847; calls by dose curve; also: nearly all actives have a fitted effect of over 30% in size; also: potency is read from the fitted curve at half-maximal effect). The gist of the method:
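Cells plated first: CHO-K1, 1000 per well in 10% FBS medium, incubated overnight at 37C. Then 15-point compound titration added (final DMSO 0.76%) for 3 hr. Finally CellTiter-Glo added and luminescence read.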

The mark [21] stands for this setting: at 92.4 µM (top of the series) unless noted.
% is scaled to controls: 0 for no effect and ±100 for the full control effect.

On to `Cc1cc(C)c(C2=C(OC(=O)CC(C)(C)C)C3(CCCC3)OC2=O)c(C)c1`, for which the Potency entry in assay [1], in [2], in assay [3], in assay [5], in assay [6] and in [7] was “inactive” in each case. Moreover, the Potency result in assay [8], in assay [9], in assay [10], in [11], in assay [13] and in assay [14] was “inactive” throughout. Moreover, the Potency entry in assay [15], in [16], in [17] and in assay [18] was “inactive” in each case. Besides, the activity change, positive = activation in [4] (setting [21]) was -1.28% (inactive). Moreover, the max response in assay [12] is -6.03% (inactive).
With `CC(C)CCCCCCCOP(=O)(Oc1ccccc1)Oc1ccccc1`, the Potency result in assay [1], in assay [2], in assay [5], in assay [7], in [8] and in [9] was “inactive” each time. Also, the Potency entry in [11], in assay [13], in assay [14], in [15], in assay [16] and in [17] was “inactive” in each case. Besides, the Potency entry in assay [18] was “inactive”. Besides, the compound was classed as inactive in assay [19]. Further, the activity change, positive = activation in assay [4] (setting [21]) was -16.8% (inactive). The max response in assay [12] is -33.6% (inactive).
On to `Clc1ccc(COC(Cn2ccnc2)c2ccc(Cl)cc2Cl)cc1` (configuration not stated), for which the Potency in assay [1] was 32.3 µM (active) and 34.5 µM (active) and inactive; in [20], 66.6 µM (active) and 56.4 µM (active); in [3], 20.2 µM (active) and 21.6 µM (active) and 18.8 µM (active); in assay [6], 18.2 µM (active) and 24.4 µM (active) and 9.52 µM (active); in [8], 48.8 µM (active); in [9] it was 45.7 µM (active) and 54.7 µM (active) and inactive. The Potency was 20.4 µM (active) and 19.4 µM (active) in assay [10]; 16.2 µM (active) and 24.4 µM (active) in assay [12]; 54.7 µM (active) in [14]; 48.8 µM (active) in [15]; 45.7 µM (active) and 54.7 µM (active) in assay [16]; 45.7 µM (active) and 54.7 µM (active) and 16.9 µM (active) in assay [17]. The Potency entry in assay [2] and in assay [18] was “inactive” each time. The activity change, positive = activation in [4] (at 42.5 µM (top of the series)) was -55.4% (inactive); in assay [4] (at 92.4 µM (top of the series)), -77.5% (inactive) and -81.9% (inactive).
Regarding `CC(C)[C@H](C(=O)O[C@H](C#N)c1cccc(Oc2ccccc2)c1)c1ccc(Cl)cc1`, the Potency result in assay [1], in assay [2], in [20], in assay [5], in assay [7] and in [8] was “inactive” each time. The Potency entry in [9], in assay [13], in assay [14], in [15], in [16] and in assay [17] was “inactive” throughout. The Potency result in assay [18] was “inactive”.
Regarding `CC(C)OC(=O)C(O)(c1ccc(Cl)cc1)c1ccc(Cl)cc1`, the Potency in [1] is 54.9 µM (active); in [2], 80 µM (active); in assay [20], 56.6 µM (active); in [6], 21.9 µM (active); in [9] it was 49 µM (active); in assay [10] it was 30.9 µM (active). Further, the results for the Potency in assay [12], in assay [16] and in [17] were 24.5 µM (active), 27.5 µM (active) and 38.9 µM (active), respectively. The Potency result in assay [7] and in assay [18] was “inactive” each time.
For `CC(=O)OC1(c2ccccc2)CCN(CCc2ccccc2)CC1`, the Potency result in [1], in assay [2], in assay [5], in [7], in [8] and in assay [13] was “inactive” throughout. Also, the Potency result in assay [15], in assay [16] and in assay [18] was “inactive” in each case. For the same compound, the compound was classed as inactive in assay [19]. Moreover, the Potency in assay [6] was 31.6 µM (active); in assay [10] it was 25.1 µM (active); in assay [12], 28.2 µM (active).
Take `CC(C)[C@H](C(=O)OC(C#N)c1cccc(Oc2ccccc2)c1)c1ccc(OC(F)F)cc1` (some centres not stated): the Potency entry in assay [1], in assay [2], in assay [5], in assay [6], in [7] and in assay [8] was “inactive” each time. Moreover, the Potency entry in assay [10], in assay [13], in assay [15], in [16], in [17] and in assay [18] was “inactive” throughout. The Potency in [3] was 15.4 µM (active). Also, the activity change, positive = activation in assay [4] (setting [21]) was -19.1% (inactive). Also, the max response in assay [12] was -16.8% (inactive).
